# Assay results published in PMC4336329 (PLoS ONE, 2015).
# Out of some 310,000 compounds screened, about 14,000 (4.5%) showed an effect of 50% or more. The effect is printed as a negative number. The full list was thinned out, with strong results kept by preference.
# Molecular target: human ether-à-go-go-related gene (hERG) potassium channel (human, UniProt Q12809)
# Assay: primary screen, population patch clamp on CHO cells stably expressing hERG; higher = less effect of the substance
# 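Note: peak tail current of the secondary pulse compared with the same well before compound.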
# human ether-à-go-go-related gene (hERG) potassium channel, sequence (Q12809 whole entry, looked up): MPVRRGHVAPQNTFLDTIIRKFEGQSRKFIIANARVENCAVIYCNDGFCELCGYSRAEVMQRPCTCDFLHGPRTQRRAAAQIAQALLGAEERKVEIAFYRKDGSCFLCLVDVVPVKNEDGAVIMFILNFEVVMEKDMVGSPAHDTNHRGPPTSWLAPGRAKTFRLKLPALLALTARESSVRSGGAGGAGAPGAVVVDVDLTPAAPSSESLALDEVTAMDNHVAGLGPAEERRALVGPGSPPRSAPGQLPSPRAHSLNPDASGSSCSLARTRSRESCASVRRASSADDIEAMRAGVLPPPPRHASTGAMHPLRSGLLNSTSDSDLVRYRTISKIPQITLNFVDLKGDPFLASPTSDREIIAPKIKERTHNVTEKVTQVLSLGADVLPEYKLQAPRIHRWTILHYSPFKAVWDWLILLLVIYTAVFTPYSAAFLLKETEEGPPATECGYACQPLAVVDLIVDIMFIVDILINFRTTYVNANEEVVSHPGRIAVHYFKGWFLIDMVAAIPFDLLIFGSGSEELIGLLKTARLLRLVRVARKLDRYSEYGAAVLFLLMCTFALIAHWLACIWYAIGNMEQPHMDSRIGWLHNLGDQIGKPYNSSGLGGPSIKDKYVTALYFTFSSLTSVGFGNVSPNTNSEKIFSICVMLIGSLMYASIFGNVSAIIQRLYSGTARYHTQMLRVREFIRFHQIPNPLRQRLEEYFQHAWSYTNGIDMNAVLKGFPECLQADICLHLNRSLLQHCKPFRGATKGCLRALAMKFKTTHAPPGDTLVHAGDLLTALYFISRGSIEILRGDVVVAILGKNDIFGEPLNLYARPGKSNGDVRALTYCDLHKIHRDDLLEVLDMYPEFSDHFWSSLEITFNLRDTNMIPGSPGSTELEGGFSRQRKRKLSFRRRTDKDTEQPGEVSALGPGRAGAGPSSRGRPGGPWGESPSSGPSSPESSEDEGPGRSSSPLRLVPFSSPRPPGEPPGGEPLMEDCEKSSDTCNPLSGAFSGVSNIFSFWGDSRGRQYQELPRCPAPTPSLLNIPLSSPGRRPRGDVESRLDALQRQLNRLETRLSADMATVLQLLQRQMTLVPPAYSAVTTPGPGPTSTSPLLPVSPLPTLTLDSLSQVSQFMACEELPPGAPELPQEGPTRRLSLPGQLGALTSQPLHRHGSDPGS
row,SMILES,"hERG current change (%, negative = inhibition) at 10uM [%]"
1,C[C@@H](CO)NC(=O)c1ccc2c3n(nc2c1)-c1ccc(Cl)cc1CO3,-1.96
2,CC(=O)c1ccc(S(=O)c2ccccc2)cc1 (centres unmarked),-3.38
3,CCCCCNCc1ccc(OCc2ccc(Cl)nc2)c(OC)c1,-45.8
4,COc1ccc(COc2cc(-c3cccc(OC)c3)nc3ccc(NC(=O)C(C)C)cc23)cc1,3.04
5,CCN(CC)c1ncnc2c1[nH]c1ccccc12,-21.8
6,CCn1c(=O)c(C(=O)NNC(=O)c2ccccc2Cl)c(O)c2ccccc21,7.09
7,CCOc1ccc(S(=O)(=O)Nc2cccc(C(=O)NCC3(N4CCCCC4)CCCCC3)c2)cc1,-71.6
8,Cc1cccc(N2CCN(C(C)C(=O)N3CCc4ccccc43)CC2)c1C (centres unmarked),17
9,CCOC(=O)C1C(=O)NC(N2CCCCC2)=NC1c1ccco1 (centres unmarked),8.22
10,CC(=O)NC(=O)COC(=O)/C=C/c1c(C)nn(Cc2c(Cl)cccc2Cl)c1Cl,-2.82
11,COc1ccc(-n2c(/C=C/c3ccc4c(c3)OCO4)nc3ccccc3c2=O)cc1,-55.3
12,CC1CCCN(CC(=O)Nc2ccc(S(=O)(=O)N3CCCCCC3)cc2)C1 (centres unmarked),-66.8
13,Cc1ccc(-n2c(C)cc(C(=O)COC(=O)C3=NNC(=O)CC3)c2C)cc1,-42.3
14,Cc1ccc(S(=O)(=O)Nc2cc(C(=O)Nc3cc(C)cc(C)c3)ccc2Cl)cc1,-5.44
15,Cc1cnc([N+](=O)[O-])n1CCOC(=O)c1cccc(F)c1,-3.45
16,CC(=O)c1sc(NC(=O)c2cc(S(=O)(=O)N3CCOCC3)ccc2F)nc1C,-1.54
17,CN1CCN(C(=O)C2CCCN(S(=O)(=O)c3ccc(F)cc3)C2)CC1 (centres unmarked),19.9
18,COC(C)(C)[C@H](O)COc1c2ccoc2cc2oc(=O)ccc12,11.2
19,COc1ccccc1N1CCN(CC(=O)Nc2ccc3c(c2)OCCO3)CC1,-6.03
20,CCN1CCN(CC(O)COCC2COc3ccccc3O2)CC1.Cl (centres unmarked),-4.69
21,CC(C)(OC(=O)c1ccc(C#N)cc1)c1cc2ccccc2c(=O)o1,-73.1
22,Cc1ccc(C)c(OCCC(=O)NCCc2ccc(S(N)(=O)=O)cc2)c1,10.7
23,CC(c1ccccc1)C1C(C#N)=C(N)OC2=C1C(=O)CCC2 (centres unmarked),-6.39
24,CN1CCN(c2ccc(-c3cccc(NC(=O)COc4ccc(Cl)cc4Cl)c3)nn2)CC1,6.83
25,CCCCOC(=O)CCCc1ccc([N+](=O)[O-])cc1[N+](=O)[O-],-52
26,CCOc1ccc(Nc2nc(N)c3ccccc3n2)cc1.Cl,-41.8
27,CC1CCCN(CC(O)COCC2COc3ccccc3O2)C1.Cl (centres unmarked),-28.2

row,SMILES,"hERG current change (%, negative = inhibition) at 10uM [%]"
1,O=C(CSc1nc2ccccc2o1)NC1CCCC1,16.5
2,CCn1c(SCC(=O)N/N=C/c2ccccc2OCC(=O)O)nnc1-c1ccccc1,5.58
3,CC(C)OC(=O)CCc1nc2ccccc2[nH]c1=O,10.1
4,Cc1cc(C)c(CN2CCC(N3CCC(C(=O)NCC4CCCO4)CC3)CC2)cc1C (centres unmarked),-24.4
5,COc1ccc(OC)c(C2=Nn3c(nnc3-c3ccncc3)SC2)c1,-24.3
6,CCN(C(=O)COC(=O)c1ccco1)c1c(N)n(Cc2ccccc2)c(=O)[nH]c1=O,-0.805
7,CCN(c1ccc(OC)cc1)S(=O)(=O)c1csc(C(N)=O)c1,6.68
8,CC1CC(C)CN(CCOc2ccc(Cl)cc2Cl)C1.O=C(O)C(=O)O (centres unmarked),-67.3
9,COc1ccc(S(=O)(=O)N2CCC(CN3C(=O)c4cccc5cccc(c45)C3=O)CC2)cc1,7.22
10,CSc1ccc(CN2CCN(C(=O)COc3ccc(C)cc3)CC2)cc1.O=C(O)C(=O)O,-60.4
11,O=C(CN1CCN(S(=O)(=O)c2ccc(Cl)cc2)CC1)Nc1ccc2c(c1)OCCO2,-5.94
12,Cc1ccc(S(=O)(=O)N2CCN(C(=O)CN3CCCC3)C2)cc1,-6.28
13,C=CCn1c(SCC(=O)Nc2ccc3c(c2)CCC3)nnc1-c1cccs1,-76.9
14,CCOC(=O)c1c(N)sc2c1CCN(CCc1ccccc1)C2,-28.6
15,COc1ccc(C2c3ccc(O)cc3Oc3ncn4nc(-c5ccccn5)nc4c32)cc1OC (centres unmarked),-71.3
16,CCCn1c(-c2cccc([N+](=O)[O-])c2)nc2c1c(=O)[nH]c(=O)n2Cc1ccccc1,-66.4
17,COCCn1nnnc1CN1CCC(Cc2ccccc2)CC1.Cl,-3.18
18,COC(=O)c1ccc(OCCOc2ccc(C(=O)OC)cc2)cc1,-14.3
19,CC1CN(c2ccc(Cl)cc2[N+](=O)[O-])CCN1S(C)(=O)=O (centres unmarked),-41.2
20,CCOc1ccc(NC(=O)c2ccc3[nH]c(=O)c(=O)[nH]c3c2)cc1,16.8
21,O=C(NCc1cccnc1)Nc1ccc(F)cc1F,-4.58
22,CN1CCN(C(=O)c2cnn3c2NC(c2ccccc2)CC3C(F)(F)F)CC1 (centres unmarked),17.1
23,C=CCN(CC=C)C(=O)C1CC(=O)N(c2ccc(Br)cc2)C1 (centres unmarked),-59.2
24,COc1ccc(N(CC(=O)Nc2ccccc2F)S(=O)(=O)c2ccc(OC)c(OC)c2)cc1,-24.2
25,COc1ccc(CNCCc2c[nH]c3ccccc23)cc1OC.O=C(O)C(=O)O,-28
26,Cc1[nH]n(-c2ccccc2)c(=O)c1C=NC1CCCCC1,-10.5
